Data reported in PubChem BioAssay (NCI).
About 83,000 compounds went through this panel and 20% of them were active in at least one assay; those are over-represented in the sample as a whole.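 Cell lines were cultured in 96-well plates, exposed to a single compound concentration, and assessed for percent growth 48 hours later.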 Unmarked numbers belong to inactive results. Activity calls are given as the source filed them. Rule for the calls: active = growth percent below 10; inactive = the rest.

Experiments:
Assay in all cases: NCI-60 one-dose screen, 48 h (100 = growth as untreated, 0 = no growth, -100 = all killed)
DU-145 prostate = details: 10 µM unless noted
K-562 leukemia = details: 10 µM unless noted
MALME-3M melanoma = details: 10 µM unless noted
MDA-MB-231 breast = details: 10 µM unless noted
RXF 393 renal = details: 10 µM unless noted
SF-268 CNS = details: 10 µM unless noted
SF-295 CNS = details: 10 µM unless noted
SF-539 CNS = details: 10 µM unless noted
UACC-257 melanoma = details: 10 µM unless noted
M14 melanoma = details: 10 µM unless noted
HCT-15 colon = details: 10 µM unless noted
SNB-75 CNS = details: 10 µM
SNB-19 CNS = details: 10 µM unless noted
U251 CNS = details: 10 µM unless noted
SK-MEL-5 melanoma = details: 10 µM unless noted
UACC-62 melanoma = details: 10 µM unless noted
LOX IMVI melanoma = details: 10 µM unless noted
SK-MEL-28 melanoma = details: 10 µM unless noted
PC-3 prostate = details: 10 µM unless noted

Compound	growth (DU-145 prostate)	growth (K-562 leukemia)	growth (MALME-3M melanoma)	growth (MDA-MB-231 breast)	growth (RXF 393 renal)	growth (SF-268 CNS)	growth (SF-295 CNS)	growth (SF-539 CNS)	growth (UACC-257 melanoma)	growth (M14 melanoma)	growth (HCT-15 colon)	growth (SNB-75 CNS)	growth (SNB-19 CNS)	growth (U251 CNS)	growth (SK-MEL-5 melanoma)	growth (UACC-62 melanoma)	growth (LOX IMVI melanoma)	growth (SK-MEL-28 melanoma)	growth (PC-3 prostate)
C=C(C)[C@@H]1C[C@H](O)Cc2cc(F)ccc2N1	107%	42.2%	109%	108%	100%	113%	116%	86.3%	93.3%	88.6%	100%	87.5%	104%	92.7%	99.3%	95.6%	87.1%	103%	
CCN1CCN(c2nc(NNC(=O)c3ccccc3)nc(N3CCN(C(c4ccccc4)c4ccccc4)CC3)n2)CC1	71.9%	9.4% (active)	4.38% (active)	71.7%	59.7%	76.9%	79.3%	73.1%	13.9%	0.297% (active)	25.7%		72.5%	49.4%	-92.4% (active)	80%	-44.6% (active)	82.9%	48.5%
CN(CCCCCl)P(=O)(OCc1ccc([N+](=O)[O-])o1)C(F)(F)C[C@H](NC(=O)CNC(=O)c1ccc(N=[N+]=[N-])cc1)C(=O)NCCc1ccc(O)cc1 (stereo partly specified)	117%	40.4%	79.6%	108%	47.6%	98.1%	101%	104%	104%	90%	103%		94.1%	69.1%	91.3%	59.7%	79.3%	63.9%	101%
Nc1nc(-c2ccccc2)c(CCCOc2ccc(NC(=O)CBr)cc2)c(=O)[nH]1	104%	94.3%	123%	87.4%	106%	91.8%	117%	93.1%	86.9%	104%	101%	94.3%	91.1%	86.4%	92.9%	90.3%	20.3%	104%	
N[C@@H]1CCN(C(=O)c2cc3cc(Cl)c(F)c(F)c3[nH]2)C1	102%	83.4%	97.8%	79.6%	87.1%	79.8%	94.9%	86.8%	99.7%	89.8%	96.8%		90.2%	86.2%		104%	84%	105%	90.5%
Oc1ccccc1/C=N/NC(=S)NC1CC2C=CC1C2 (stereo unspecified)	88.7%	33.3%	102%	84.2%	68.3%	67.8%	85%	93.8%	76.8%	47.7%	35.5%	105%	82.3%	59.4%	78.3%	82.9%	44.9%	83.1%	
C/C=C(\C)C(C(=O)NC1CCCCC1)N(C(=O)C1CCc2cc(F)ccc2O1)c1ccc(Cl)cc1 (stereo unspecified)	108%	99.7%	109%	103%	109%	97.2%	97.5%	98.2%	98.8%	103%	101%		97.8%	102%	97.2%	92.3%	94.1%		94.5%
Cc1ccc(-c2cc3nc(C(Cl)Cl)nc(-c4ccccc4C)n3n2)cc1	46.9%	17.9%	72.8%	66.8%	22.8%	92.6%	77.3%	86.5%	101%	93.8%	33.2%		70.2%	46.3%	82.6%	59.7%		89.1%	43.1%
